Source: PubChem (National Center for Advancing Translational Sciences (NCATS))
KDM4E inh: inhibitors of human JMJD2E histone demethylase; AID 2147; JMJD2E catalytic domain, FDH-coupled NADH fluorescence (FDH is formaldehyde dehydrogenase); B2RXH2; Potency, µM (doses to about 57.1 µM), for inactives: at the highest dose activity change, negative = inhibition, hits mostly inhibitors; 1.6% of 230,000 active; active = well fitted inhibition curve with a large enough effect, not every such curve was filed as active; inconclusive = small, poorly fitted or top-dose-only effect, or another doubt; inactive = no such curve, though single readings can be large or run the other way;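 also: potency is read from the fitted curve at half-maximal effect; 0% = wells with enzyme and -100% = buffer wells without enzyme; nearly all actives have a fitted effect of over 50% in size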
Target sequence (B2RXH2 1-337 limits assumed): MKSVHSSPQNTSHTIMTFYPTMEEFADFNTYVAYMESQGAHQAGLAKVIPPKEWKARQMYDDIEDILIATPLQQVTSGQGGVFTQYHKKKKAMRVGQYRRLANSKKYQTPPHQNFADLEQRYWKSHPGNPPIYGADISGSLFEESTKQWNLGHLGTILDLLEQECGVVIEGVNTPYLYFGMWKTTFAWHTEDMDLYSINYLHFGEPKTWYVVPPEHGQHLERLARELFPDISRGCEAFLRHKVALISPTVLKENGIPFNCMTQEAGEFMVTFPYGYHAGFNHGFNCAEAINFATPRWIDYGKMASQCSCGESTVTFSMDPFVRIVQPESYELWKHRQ
Tau fluor cs: counter-screen for tau fibril formation inhibitors; tau K18 P301L Alexa594 fluorescence, heparin fibrillization; Potency, µM (titrated, usually from 57.7 µM), inactives show at the top dose activity change, negative = decrease; 0.93% of 280,000 active; also: potency is read from the fitted curve at half-maximal effect; nearly all actives have a fitted effect of over 55% in size
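Human tau K18 P301L (15 uM unlabeled, 0.24 uM Alexa 594-labeled) in 100 mM sodium acetate pH 7 with 20 uM heparin, 6 hr at 37 C. ThT 30 uM added, 1 hr ambient; Alexa 594 FP and total fluorescence read at 555/632 nm.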
NPSR antag: neuropeptide S receptor (human) antagonism, cAMP | Q6W5P4 | CHO-NPSR cells, cAMP TR-FRET, antagonist mode | Potency, µM (top dose mostly 38.3 µM), without a hit: top-dose activity change, negative = inhibition, most hits filed as inhibitors | 1% of 220,000 active | AID 1461; also: potency is read from the fitted curve at half-maximal effect; nearly all actives have a fitted effect of over 50% in size
PNC inhibitor: perinucleolar compartment assembly inhibition | activity change (PNC), negative = inhibition, % at 10 µM | 3.1% of 140,000 active | PC3M PTB-GFP, PNC prevalence imaging, 16 h; active compounds read low;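 active = readout at or below -70, meaning at least 70% loss of cells showing the perinucleolar compartment, a nuclear body marking cancer cells; inconclusive = readout between -30 and a set limit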;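 also: plate controls were DMSO wells for no effect and camptothecin positive control wells for full effect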
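Compounds are pinned in duplicate onto adhered PC3M cells stably expressing GFP-tagged PTB and incubated 16 h at 37 C. Cells are then fixed, nuclei stained with Hoechst, and PNC-positive cells counted.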
Tau ThT inhib: tau fibrillization inhibition (ThT binding); P10636; recombinant tau K18 P301L (four-repeat tau fragment), heparin-induced fibrillization, ThT fluorescence; Potency, µM (doses to about 57.4 µM), inactives show top-dose activity, negative = inhibition, usual class: inhibitors; 2.1% of 270,000 active; also: potency is read from the fitted curve at half-maximal effect; nearly all actives have a fitted effect of over 55% in size
Target sequence (P10636 561-689 P618L limits assumed): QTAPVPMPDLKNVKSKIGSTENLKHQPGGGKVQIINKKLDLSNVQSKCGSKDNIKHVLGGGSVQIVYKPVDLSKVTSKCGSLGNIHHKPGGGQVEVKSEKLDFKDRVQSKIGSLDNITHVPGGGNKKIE
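Tau K18 P301L fragment (15 uM unlabeled plus 0.24 uM Alexa 594-labeled) in 100 mM sodium acetate pH 7 with compound, fibrillization induced by 20 uM heparin for 6 hr at 37 C. Thioflavin T (30 uM) added, fluorescence read after 1 hr (ex 450, em 510 nm).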
Tau FP inhib: blocks human tau fibril formation measured by polarization; Potency, µM (top dose mostly 57.7 µM), without a hit: top-dose activity, negative = inhibition, usual class: inhibitors; 0.39% of 280,000 active; P10636; K18 P301L tau heparin fibrillization, Alexa594 FP, 6 h; AID 1468; also: potency is read from the fitted curve at half-maximal effect; nearly all actives have a fitted effect of over 55% in size
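Read-out: fluorescence polarization of Alexa 594-labeled tau (0.24 uM), 555 nm excitation, 632 nm emission. Mixtures held 15 uM unlabeled K18 P301L, compound and 20 uM heparin, pH 7 acetate buffer, incubated 6 hr at 37 C.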
Starred values were filed as active, the others as inactive; [ ] = remark or other dose. Compounds with a hit are over-represented: about 5.1% of the library has one in this group of screens. Unless noted, calls follow the shape of the dose curve; as a rule, active = well fitted curve in the direction sought with a large enough effect; inconclusive = small, poorly fitted or top-dose-only effect, or another doubt; inactive = no such curve, though single readings can be large; an effect the other way counts as inactive or inconclusive. Unless noted, % is scaled to controls: 0 for no effect and ±100 for the full control effect.

COc1ccc(NS(=O)(=O)c2cc(NC(=O)C3CC3)ccc2N2CCCCC2)cc1 was read as KDM4E inh -10.4%, Tau fluor cs inconclusive, NPSR antag 12.6µM*, Tau ThT inhib -8.1% and Tau FP inhib inconclusive.
Cc1ccc(CNC(=O)CCCCCn2c(=O)c3sccc3n(CC(=O)N3CCCCC3C)c2=O)cc1 (centres undefined) was read as Tau fluor cs -18.1%, Tau ThT inhib -11.7% and Tau FP inhib -3.6%.
Screening CCC1=Nc2cc(C(=O)NCc3ccco3)ccc2Sc2ccc(Cl)cc21 returned KDM4E inh inconclusive, Tau fluor cs -23.5%, NPSR antag -15.7%, PNC inhibitor -100.0*, Tau ThT inhib inconclusive and Tau FP inhib -2.0%.
Screening COc1ccc(C(=O)N/N=C(\C)c2ccc3c(c2)C2C=CCC2C(c2ccccc2)N3)cc1 (centres undefined) returned KDM4E inh 20µM*, Tau fluor cs inconclusive, NPSR antag -0.7%, PNC inhibitor -1.0, Tau ThT inhib 12.6µM* and Tau FP inhib -4.1%.
`CCOC(=O)c1sc2cccc(F)c2c1S(=O)(=O)NCc1ccccc1Cl` gave Tau fluor cs -16.4%, Tau ThT inhib 1.2% and Tau FP inhib -8.8%.
`O=C(CN(c1cccc(Br)c1)S(=O)(=O)c1ccccc1)N1CCc2ccccc2C1` gave Tau fluor cs -14.1%, Tau ThT inhib -2.1% and Tau FP inhib -1.8%.
Screening CCOC(=O)c1cccc(NC(=O)NCc2ccc3c(c2)CCN3C(=O)CC)c1 returned Tau fluor cs 17.8µM*[quencher], Tau ThT inhib inconclusive and Tau FP inhib inconclusive.
Cc1ccccc1-c1nc(CS(=O)(=O)CC(=O)NCC(C)c2ccccc2)c(C)o1 (centres undefined) was read as Tau fluor cs -12.1%, Tau ThT inhib -13.6% and Tau FP inhib 7.7%.
CC(=O)c1cc(C#N)c(Oc2cc(C)cc(C)c2)nc1C was read as KDM4E inh 1.3%, Tau fluor cs -5.2%, NPSR antag 1.0%[46.1 µM], PNC inhibitor -114.3*, Tau ThT inhib 2.3% and Tau FP inhib -2.8%.
C=CCNC(=S)N1CCN(c2cccc(C(F)(F)F)c2)CC1 was read as KDM4E inh 2.3%, Tau fluor cs -22.6%, NPSR antag -7.9%, PNC inhibitor -113.4*, Tau ThT inhib -9.5% and Tau FP inhib 5.2%.
Screening Cc1cccc2cc(C#N)c(SCC(=O)NCc3cccs3)nc12 returned KDM4E inh 1.2%, Tau fluor cs 3.8%, NPSR antag 7.94µM*, PNC inhibitor -21.8, Tau ThT inhib 4.0% and Tau FP inhib 2.9%.
COc1ccc(C(=O)Nc2cccc(-c3nc4cccnc4s3)c2C)c(OC)c1 was read as Tau fluor cs -5.8%, Tau ThT inhib inconclusive and Tau FP inhib -3.4%.
For CCOC(=O)c1[nH]c(C)c(/C=N/O)c1C the results were KDM4E inh -0.8%, Tau fluor cs 7.5%, NPSR antag -1.3%[46.1 µM], PNC inhibitor -115.1*, Tau ThT inhib -2.5% and Tau FP inhib 6.2%.
`COc1cccc(NC(=O)Nc2ccc(Cc3ccncc3)cc2)c1` gave KDM4E inh 3.1%, Tau fluor cs 15.8µM*[quencher], NPSR antag -4.8%, PNC inhibitor inconclusive, Tau ThT inhib -1.9% and Tau FP inhib inconclusive.
Screening CC(=O)O[C@@H]1C(CO[Si](C)(C)C(C)(C)C)=C(Br)C(=O)[C@@H]2O[C@]12C returned KDM4E inh -17.0%, Tau fluor cs -26.4%, Tau ThT inhib 28.2µM* and Tau FP inhib inconclusive.
`O=C1C(Cl)=C(Nc2ccccc2O)C(=O)N1c1ccccc1` gave KDM4E inh inconclusive, Tau fluor cs inconclusive, NPSR antag -9.7%[46.1 µM], PNC inhibitor -16.8, Tau ThT inhib 14.1µM* and Tau FP inhib inconclusive.
For Cc1ccc(C)c(NC(=O)Cc2coc3cc(C)cc(C)c23)c1 the results were Tau fluor cs -13.4%, Tau ThT inhib -13.6% and Tau FP inhib inconclusive.
